# Assay results: PubChem BioAssay (NCATS)
# Results filed as inconclusive are left out. A number with no mark means an inactive call. The source made the active and inactive calls. Calls follow the shape of the dose curve; as a rule, active = well fitted inhibition curve with a large enough effect in the signal ratio, with a control signal flat (not every such curve was filed as active); inconclusive = small, poorly fitted or top-dose-only effect, or effect the other way, or a change in a side signal; inactive = flat fitted curve, though single readings scatter; the % refers to the signal ratio.
# Assay: qHTS Assay for Identification of Small Molecule Antagonists for NFkB Signaling Pathway (AID 895)
# Settings: NFkB beta-lactamase reporter cells, FRET ratio 460/530; series mostly up to 38.3 µM; activity change, negative = inhibition: at the top concentration
# Method: NIH Molecular Libraries Screening Centers Network [MLSCN]
# NIH Chemical Genomics Center [NCGC]
# The TNF alpha/NFkB signaling pathway was assayed in NFkB-bla cells (Invitrogen), a ME-180 cervical carcinoma line containing a stably integrated beta-lactamase reporter gene controlled by a NFkB response element. […] The assay was screened at the EC50 of TNF alpha activation to identify inhibitors of TNF alpha/NFkB signaling.
# NCGC Assay Protocol Summary:
# Cells were trypsinized, washed in assay medium (AM, OPTI MEM with 0.5% fetal bovine serum, 0.1 mM nonessential amino acids, 1 mM sodium pyruvate, 10mM HEPES pH 7.3, 100U/ml penicillin, and 100 ug/ml streptomycin) and plated at 1000 cells/5 uL/well into black clear-bottom 1536 well plates. After an overnight incubation at 37 C and 5% CO2, 23 nL of compound were delivered by a pin tool, 1 uL of TNF alpha (10 pM final concentration in AM) was added and plates were incubated at 37 C for 5 hrs. One uL of LiveBLAzerTM detector mix (Invitrogen) was added, the plates incubated at room temperature for 2 hrs, and fluorescence intensity at 460 and 530 nm emission was measured at 405 nm excitation by an Envision (Perkin Elmer).
# % is scaled to controls: 0 for no effect and ±100 for the full control effect; potency is read from the fitted curve at half-maximal effect.
Structure (SMILES),"activity change, negative = inhibition",Potency
C[C@]12CC[C@H](O)C[C@@H]1CC[C@H]1[C@H]2CC[C@]2(C)[C@H](C(=O)CO)CC[C@@H]12,-27.9% [at 38.3 µM],–
N[C@H](Cn1ccc(=O)[nH]c1=O)C(=O)O,-13.1%,–
O=C(O)[C@H]1CCN1,-4.18%,–
COC(=O)[C@H](N)CCCN=C(N)N[N+](=O)[O-],-5.77%,–
CC(=O)c1c(O)c(C)c(O)c(Cc2c(O)c3c(c(C(=O)/C=C\c4ccccc4)c2O)OC(C)(C)C=C3)c1O,–,794 nM (active)
NC[C@H](O)c1cc(O)c(O)cc1F,-17.7%,–
CC(C)C[C@H](NP(=O)(O)O[C@@H]1O[C@@H](C)[C@@H](O)[C@@H](O)[C@H]1O)C(=O)N[C@@H](Cc1c[nH]c2ccccc12)C(=O)O,9.94%,–
Oc1ccc2c3c1O[C@@H]1c4[nH]c5c(c4C[C@@]4(O)[C@@H](C2)N(CC2CC2)CC[C@]314)C[C@]1(O)[C@@H]2Cc3ccc(O)c4c3[C@@]1(CCN2CC1CC1)[C@H]5O4,-9.06%,–
C[C@]12CC[C@H](O)CC1=CC[C@@H]1[C@H]2CC[C@]2(C)C(=O)CC[C@H]12,-10% [at 38.3 µM],–
C[N+]1(C)CCc2cc3c(cc2[C@@H]1[C@@H]1OC(=O)c2c1ccc1c2OCO1)OCO3,-6.15%,–
COc1ccc2c(c1O)-c1cccc3c1[C@H](C2)N(C)CC3,10.9% [at 38.3 µM],–
C[C@@]12CC[C@H]3[C@@H](CC=C4C[C@H](OS(=O)(=O)O)CC[C@]43C)[C@H]1CCC2=O,6.58% [at 38.3 µM],–
CN1C[C@@H](CS(=O)(=O)N(C)C)C[C@H]2c3cccc4c3c(cn4C)C[C@@H]21,-3.54%,–
C[N+]1(C)C2CC(OC(=O)C(CO)c3ccccc3)CC1[C@@H]1O[C@H]21 (some centres undefined),-16.7%,–
CCNC(=O)[C@@H]1O[C@@H](n2cnc3c(N)ncnc32)[C@@H](O)[C@H]1O,-29.5%,–
C[C@@]12CC[C@H]3[C@@H](CCC4=C(O)C(=O)CC[C@]43C)[C@H]1CCC2=O,-19.6% [at 38.3 µM],–
CCCN1CC[C@@H]2c3cc(O)ccc3CC[C@H]21,-9.89%,–
CC(=O)OCC1=C(C(=O)[O-])N2C(=O)[C@@H](NC(=O)CCC[C@@H](N)C(=O)[O-])[C@@H]2SC1.[Zn+2],-8.97%,–
COc1ccc2c3c1O[C@@H]1C(=O)CC[C@@]4(O)[C@@H](C2)N(CC2CC2)CC[C@]314,13.1% [at 38.3 µM],–
